Results on 14 compounds are retold here after PubChem BioAssay (NCI).

Compounds without any hit were thinned out: in the full panel of roughly 83,000, 20% have a hit.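 How to read the values: 0–100, growth inhibition (40 = 60% inhibited); 0, no net growth; -100 to 0, cell death (-40 = 40% of starting cells died; -100 = all dead).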 A number with no mark means an inactive call. Calls of active or inactive are those of the source. The calls were made as follows: active = growth percent below 10; inactive = the rest.

Test systems include NCI-H23 lung; NCI-H226 lung; NCI-H322M lung; HOP-62 NSCLC; NCI-H460 lung; HOP-92 NSCLC; NCI-H522 lung; A549/ATCC NSCLC; 786-0 renal; COLO 205 colon.
What all share (test): NCI-60 one-dose screen, 48 h (100 = growth as untreated, 0 = no growth, -100 = all killed)
Common to all, as to conditions: 10 µM unless noted

`O=[N+]([O-])c1cccc(N=NNc2cccc([N+](=O)[O-])c2)c1`: the growth in the experiment with NCI-H23 lung was 95.2%; with NCI-H226 lung, 108%; with NCI-H322M lung, 101%; in the experiment with HOP-62 NSCLC, 110%; with NCI-H460 lung it was 100%; with HOP-92 NSCLC, 64.4%. In addition, the growth with NCI-H522 lung was 78%; in the experiment on A549/ATCC NSCLC, 86.7%; in the experiment with 786-0 renal it was 90.4%; with COLO 205 colon, 113%.

As for `O=C(O)c1cn(C2CC2)c2cc(N3CCN(Cc4cc(Cl)ccc4O)CC3)c(F)cc2c1=O`, the growth in the experiment with NCI-H23 lung was 78.8%; in the experiment with NCI-H226 lung, 82.8%; with NCI-H322M lung, 77.9%; in the experiment on HOP-62 NSCLC it was 64.1%; in the experiment on NCI-H460 lung it was 52%; with HOP-92 NSCLC, 59.9%. In addition, the growth was 67.5% with NCI-H522 lung, 30.4% in the experiment on A549/ATCC NSCLC, 85.1% with 786-0 renal and 75.7% in the experiment with COLO 205 colon.

For the compound `O=C1CN(Cc2ccc(C(=O)NO)cc2)C(=O)[C@@H](Cc2ccccc2)N1`, the growth in the experiment on NCI-H23 lung is 100%; in the experiment on NCI-H226 lung, 104%; in the experiment with NCI-H322M lung it was 102%; in the experiment with HOP-62 NSCLC, 102%; with NCI-H460 lung, 103%; in the experiment with HOP-92 NSCLC, 102%. In addition, the growth was 98.2% with NCI-H522 lung, 96.4% with A549/ATCC NSCLC, 95.8% in the experiment with 786-0 renal and 114% with COLO 205 colon.

Consider `COC(=O)[C@@H](NC(=O)NC(=O)NC(=O)CI)C(C)C`, for which the growth is 93.8% with NCI-H23 lung; 85.1% in the experiment on NCI-H226 lung; 103% with NCI-H322M lung; 86.3% in the experiment on HOP-62 NSCLC; 89.3% in the experiment on NCI-H460 lung; -17.7% (active) with HOP-92 NSCLC. Also, the growth was -85.9% (active) in the experiment with NCI-H522 lung, 94.6% in the experiment on A549/ATCC NSCLC, -25.1% (active) in the experiment on 786-0 renal and 38.6% in the experiment on COLO 205 colon.

In the case of `CCCCC(CC)COC(=O)C[N+](C)(C)CCOC(c1ccccc1)c1ccccc1` (stereo not given), the growth was 42% in the experiment on NCI-H23 lung; 54.1% with NCI-H226 lung; 88.7% in the experiment on NCI-H322M lung; 60.6% in the experiment with HOP-62 NSCLC; 65.2% in the experiment with NCI-H460 lung; -12.2% (active) in the experiment on HOP-92 NSCLC. Moreover, the growth was -24.5% (active) in the experiment with NCI-H522 lung, 88.3% with A549/ATCC NSCLC, 77.7% in the experiment with 786-0 renal and -28% (active) in the experiment with COLO 205 colon.

Consider `Cc1ncc(C(=O)Nc2ccc(CN3CCN(C)CC3)c(C(F)(F)F)c2)cc1C#Cc1c(N)ncc2ccc(C#N)cc12`, for which the growth is 35.8% in the experiment with NCI-H23 lung; 19.9% in the experiment on NCI-H226 lung; 34.4% in the experiment with NCI-H322M lung; 16.5% in the experiment on HOP-62 NSCLC; 43.4% in the experiment with NCI-H460 lung; -8.03% (active) with HOP-92 NSCLC. In addition, the growth in the experiment with NCI-H522 lung was 46.9%; in the experiment on A549/ATCC NSCLC, 34.4%; in the experiment on 786-0 renal it was -51% (active); with COLO 205 colon it was 7.77% (active).

For `CCN(CCNc1ccc(C)c2sc3cc(Cl)ccc3c(=O)c12)CC(C)O` (stereo not given), the growth in the experiment with NCI-H23 lung was 92.9%; with NCI-H226 lung, 134%; in the experiment on NCI-H322M lung, 95.9%; in the experiment with HOP-62 NSCLC, 76%; with NCI-H460 lung it was 3.16% (active); with HOP-92 NSCLC it was 29.8%. Moreover, the growth with NCI-H522 lung was 28.3%; with A549/ATCC NSCLC, 34.7%; with 786-0 renal, 41.9%; in the experiment on COLO 205 colon it was -34% (active).

Consider `Cc1ccc2c(c1)/C(=N\N=C/c1cn(C(C)C)c3ccccc13)C(=O)N2`, for which the growth is 61.7% with NCI-H23 lung; 56.1% in the experiment with NCI-H226 lung; 61.1% with NCI-H322M lung; 49% in the experiment on HOP-62 NSCLC; 40.5% in the experiment with NCI-H460 lung; 71.8% in the experiment on HOP-92 NSCLC. For the same compound, the growth is 14.4% with NCI-H522 lung, 60.8% in the experiment with A549/ATCC NSCLC, 93% with 786-0 renal and -29.8% (active) with COLO 205 colon.

In the case of `C[C@H]1[C@H](C)CC[C@]2(C(=O)O)CC[C@]3(C)C(=CC[C@@H]4[C@@]5(C)C/C(=C/c6ccco6)C(=O)C(C)(C)[C@@H]5CC[C@]43C)[C@H]12`, the growth was -81.1% [100 µM] (active) in the experiment with NCI-H23 lung; -52.3% [100 µM] (active) with NCI-H226 lung; -73.4% [100 µM] (active) with NCI-H322M lung; -75.7% [100 µM] (active) in the experiment with HOP-62 NSCLC; -55.6% [100 µM] (active) with NCI-H460 lung; -87.7% [100 µM] (active) in the experiment on HOP-92 NSCLC. Besides, the growth in the experiment with NCI-H522 lung is -82.7% [100 µM] (active); with A549/ATCC NSCLC it was -52.5% [100 µM] (active); with 786-0 renal it was -40.3% [100 µM] (active); in the experiment on COLO 205 colon, -60.9% [100 µM] (active).

For `CN(C)c1ccc(N=Nc2ccc3ccccc3c2)cc1`, the growth is 91.5% in the experiment with NCI-H23 lung; 79.9% in the experiment with NCI-H226 lung; 89.6% in the experiment with NCI-H322M lung; 110% with HOP-62 NSCLC; 87.5% with NCI-H460 lung; 82.1% in the experiment on HOP-92 NSCLC. For the same compound, the growth with NCI-H522 lung is 71.7%; with A549/ATCC NSCLC, 92%; in the experiment with 786-0 renal, 122%; in the experiment on COLO 205 colon it was 73.7%.

For the compound `[2H]C1([2H])CCN(C(=O)C2CC2)c2cc(NS(=O)(=O)c3ccc(-c4cccc(C(N)=O)c4)cc3)ccc21`, the growth in the experiment with NCI-H23 lung was 44%; with NCI-H226 lung, 61.1%; in the experiment with NCI-H322M lung it was 64.6%; with HOP-62 NSCLC, 29.1%; in the experiment with NCI-H460 lung, 17.3%; in the experiment on HOP-92 NSCLC it was 33.3%. The growth was 14% in the experiment on NCI-H522 lung, 45.2% in the experiment on A549/ATCC NSCLC, 81.8% in the experiment on 786-0 renal and 37.7% in the experiment on COLO 205 colon.

Take `Cc1cc(C)c(O)c(CNCCCNCc2cc(C)cc(C)c2O)c1`: the growth in the experiment with NCI-H23 lung is 81.7%; with NCI-H226 lung it was 91.4%; in the experiment with NCI-H322M lung, 45.7%; in the experiment on HOP-62 NSCLC, 74.9%; in the experiment on NCI-H460 lung, 40.7%; in the experiment on HOP-92 NSCLC, 40.5%. For the same compound, the growth in the experiment with NCI-H522 lung is 42.4%; with A549/ATCC NSCLC, 78.8%; in the experiment with 786-0 renal, 80%; with COLO 205 colon it was 9.05% (active).

Turning to `COc1ncnc2c(-c3ccccc3)cn(COCc3ccccc3)c12`, the growth was 45.8% with NCI-H23 lung; 66.5% with NCI-H226 lung; 86.6% with NCI-H322M lung; 75.6% in the experiment on HOP-62 NSCLC; 34.1% with NCI-H460 lung; -0.37% (active) with HOP-92 NSCLC. Besides, the growth is 36.2% in the experiment on NCI-H522 lung, 51.1% with A549/ATCC NSCLC, 60.7% with 786-0 renal and 78.3% with COLO 205 colon.

For `COc1ccc(-c2cc(-c3ccc(Cl)cc3)nc(NCCCCNc3ccnc4cc(Cl)ccc34)n2)cc1`, the growth in the experiment with NCI-H23 lung is 86.4%; with NCI-H226 lung it was 75%; in the experiment with NCI-H322M lung, 94.4%; in the experiment with HOP-62 NSCLC, 78.1%; in the experiment with NCI-H460 lung, 89.7%; in the experiment with HOP-92 NSCLC, 46.2%. Besides, the growth with NCI-H522 lung was 80%; in the experiment with A549/ATCC NSCLC it was 91.8%; in the experiment with 786-0 renal, 73.5%; in the experiment on COLO 205 colon it was 30.4%.
